From PubChem BioAssay
In the library only some 5.8% were active in any assay of this set; here they are far more common.
TSHR agonist = TSH receptor (human) agonism; P16473; HEK293-CNG-TSHR cells (CNG channel as cAMP sensor), membrane potential dye, cAMP; Potency, µM (series often up to 57.1 µM), for inactives: at the highest dose activation, most hits filed as activators; 73,000 tested, 0.48% active; AID 926; active means well fitted activation curve with a large enough effect in the main read-out, with a control signal flat, not every such curve was filed as active; inconclusive means small, poorly fitted or top-dose-only effect, or a change in a side signal; inactive means no such curve, though single readings can be large or run the other way; % of control where 0% means no effect;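 further: the control signal comes from parental cells without the receptor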
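HEK 293 cells stably expressing TSHR and a modified CNG channel, with CNG-only parental cells as counterscreen, were preloaded 60 min at room temperature with membrane potential dye containing 100 uM RO 20-1724. Compound exposure was 30 min, and depolarization was read as fluorescence at 590 nm.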
HEK293 cAMP ctrl = counter-screen for TSHR agonists: cAMP increase in parental HEK293 | parental HEK293 CNG cAMP sensor, membrane potential fluorescence | Potency, µM (series often up to 57.1 µM), without a hit: at the highest dose activation, most hits filed as activators | 73,000 tested, 2.5% active | AID 938; further: % of control where 0% means no effect; nearly all actives have a fitted effect of over 55% in size
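Counterscreen for endogenous-receptor signalling: CNG-channel HEK 293 cells report cAMP rise by membrane depolarization. After 60 min dye equilibration with 100 uM RO 20-1724, compounds incubated 30 min before bottom-read fluorescence at 590 nm.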
GBA mod = alters purified human glucocerebrosidase activity; purified enzyme, resorufin glucoside fluorescence (screen aimed at inhibitors), 20 min; 48,000 tested, 1.1% active; AID 360; Potency, µM; in the data active means potency below about 15 µM; inconclusive means mostly about 16 µM to 33 µM;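 further: the screen sought inhibitors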
Target sequence (P04062 whole entry, looked up): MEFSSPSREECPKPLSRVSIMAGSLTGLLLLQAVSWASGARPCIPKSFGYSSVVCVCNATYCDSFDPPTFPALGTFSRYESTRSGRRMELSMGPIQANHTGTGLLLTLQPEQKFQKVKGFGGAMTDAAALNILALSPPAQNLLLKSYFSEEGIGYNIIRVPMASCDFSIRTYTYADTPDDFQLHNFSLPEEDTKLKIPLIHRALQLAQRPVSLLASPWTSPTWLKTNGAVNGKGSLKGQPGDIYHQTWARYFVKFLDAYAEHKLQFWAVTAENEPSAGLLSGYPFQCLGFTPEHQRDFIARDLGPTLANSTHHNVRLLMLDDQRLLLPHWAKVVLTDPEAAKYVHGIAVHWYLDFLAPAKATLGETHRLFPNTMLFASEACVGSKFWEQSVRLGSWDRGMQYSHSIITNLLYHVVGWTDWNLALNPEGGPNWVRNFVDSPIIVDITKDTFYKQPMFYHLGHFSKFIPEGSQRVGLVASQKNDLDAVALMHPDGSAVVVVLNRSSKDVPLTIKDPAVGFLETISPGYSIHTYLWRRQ
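Compounds titrated against 0.2 nM normal enzyme, 30 uM resorufin beta-D-glucopyranoside substrate, citrate/phosphate buffer with taurocholate and tween-20, pH 5.9. Reaction ran 20 min at room temperature; fluorescence (Ex 548/Em 600) gave AC50.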
Luciferase inh = blocks Photinus pyralis firefly luciferase activity; 72,000 tested, 2.2% active; purified firefly luciferase, luminescence, 8 min; Potency, µM (top dose mostly 57.1 µM), for the others: top-dose activity change, negative = inhibition, usual class: inhibitors; further: on the % scale 0 is the no-effect control and ±100 the full control effect; nearly all actives have a fitted effect of over 40% in size
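Luminescence read-out after 8 min at room temperature; enzyme reaction used luciferin plus 10 uM ATP (linear range) in imidazole buffer pH 7.2 with KCl, MgCl2, Tween 20 and BSA. Each sample was run as a titration.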
PK Bst = pyruvate kinase (B. stearothermophilus) modulation; AID 361; 51,000 tested, 1.2% active; purified pyruvate kinase, luminescence ATP production; ribose 5-phosphate activator present at AC10; Potency, µM; in the data active means potency below about 11 µM; inconclusive means mostly about 12 µM to 25 µM;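 the screen sought inhibitors and activators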;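 further: scaled between full activation by ribose 5 phosphate and full inhibition by luteolin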
Numbers without * were called inactive; i = inactive; u = inconclusive; x = not tested or not shown; [ ] = remark or other dose. Unless noted, the call rests on the fitted dose curve; in most records, active means well fitted curve in the direction sought with a large enough effect; inconclusive means small, poorly fitted or top-dose-only effect, or another doubt; inactive means no such curve, though single readings can be large; an effect the other way counts as inactive or inconclusive. Potency means the concentration at half of the fitted maximal effect.

SMILES | TSHR agonist | HEK293 cAMP ctrl | GBA mod | Luciferase inh | PK Bst
COc1cccc(-c2nc3ccc(O)cc3c(=O)o2)c1 | -1.5% | -0.4% | 12.6* | u | 11.2*
O=C(O)CN1C(=O)O[C@@H](c2ccccc2)C1=O | 4.9%[11.4 µM] | 7.6%[11.4 µM] | x | 0.3%[11.4 µM] | x
CO/N=C1/c2cc(OC)ccc2O[C@@H](c2cccc(OC)c2)[C@H]1O | -3.4%[11.4 µM] | -2.8%[11.4 µM] | x | -1.5%[11.4 µM] | x
O=C(Nc1ccc(Cl)cc1)N1CCC(c2nc(-c3cccs3)no2)CC1 | u | u | u | -2.9% | >57
COc1ccc(COC(=O)N/N=C2/C[C@@H](O)[C@@H](O)[C@@H]3[C@@H]4C(=O)N(C[C@@H]5CCCO5)C(=O)[C@H]4CC[C@H]23)cc1 | 4.0%[11.4 µM] | 9.0%[11.4 µM] | x | 0.0%[11.4 µM] | x
COCCn1cnc2c(c1=O)c1nc3ccccc3nc1n2/N=C/c1cccc(OC)c1OC | -9.9% | -15.3% | i | 4.5% | 3.6*
CCc1cc2c(nc1CC)CCN(CC/C(C)=N/O[C@@H](C)c1cn([C@H](CO)Cc3ccccc3)nn1)C2 | -4.2%[11.4 µM] | 7.3%[11.4 µM] | x | -0.4%[11.4 µM] | x
Cc1n[nH]c(C)c1S(=O)(=O)N1CCCC(C(=O)NC2CCCCC2)C1 (stereo not given) | u | 10µM* | x | 1.3% | x
COc1ccc(-c2cc(-c3ccc(OC)cc3)[nH]n2)cc1 | -0.8% | 0.7% | >76.9 | 15.8µM* | 2.14*
C[C@@H]1CC2(OC(O)[C@]3(C)O[C@H]23)O[C@H]2C[C@@]3(C)[C@@H]4CC[C@H]5C(C)(C)C(O[C@@H]6OC[C@@H](O)[C@H](O)[C@H]6O)CC[C@@]56C[C@@]46CC[C@]3(C)[C@@H]12 (stereo not given in full) | u | -34.9% | x | x | x
Cc1occc1C(=O)Nc1cc(=O)n(C)c(=O)n1C | -2.9% | -6.8% | >76.9 | -0.9% | >57
C/C(=C\c1ccc(Cl)cc1)C(C)(C)C(=O)O | 7.8%[11.4 µM] | 23.8%[11.4 µM] | x | 1.5%[11.4 µM] | x
COc1ccc2[nH]cc(CCNc3nc(-c4cccnc4)nc4ccccc34)c2c1 | 3.98µM* | -23.7% | x | -6.9%[2.29 µM] | x
COc1cccc(-c2ccc3ncnc(N(C)C)c3c2)c1 | u | 25.1µM* | x | -5.1%[2.29 µM] | x
CCCC(=O)Nc1cnc(NC(=O)c2cccc(F)c2)cc1C | -6.8% | -8.8% | >76.9 | 25.1µM* | x
CC(O)c1nc2ccccc2n1Cc1nnc(-c2ccc(Cl)cc2)o1 (stereo not given) | 15.1% | 24.9% | >76.9 | -9.1% | 2.52*
CC(=O)OC[C@H]1O[C@@H](ON=C(C)C)[C@H](OC(C)=O)[C@@H](OC(C)=O)[C@H]1OC(C)=O | 13.3%[11.4 µM] | -4.9%[11.4 µM] | x | -0.9%[11.4 µM] | x
O=C(NCC12CC3CC(CC(C3)C1)C2)c1cc2n(n1)C(C(F)(F)F)CC(c1ccco1)N2 (stereo not given) | -0.5%[11.4 µM] | -11.8% | 13.1* | -0.9% | >57
N#Cc1cccc(-c2cc(NCc3ccccc3)ncn2)c1 | 10.3% | 25.1% | x | 1.0%[2.29 µM] | x
OCCOCCNc1ncnc2c1cnn2-c1ccc(Cl)cc1 | x | x | x | 10µM* | 11*
COc1ccccc1CNc1cc(-c2ccccc2C(F)(F)F)ncn1 | u | u | x | 0.2%[2.29 µM] | x
COc1cccc(-n2c(SCC(=O)O)nnc2-c2cccnc2)c1 | -4.1% | -5.8% | >76.9 | 0.9% | >57
Cn1ccnc1SCC(=O)Nc1ccc2ccccc2c1 | -7.7% | 1.6% | x | 12.6µM* | i
CCc1cccc(NC(=O)Nc2cccs2)c1 | -4.2%[11.4 µM] | -7.2% | >76.9 | 15.8µM* | x
COc1cccc(-c2nc(NCCNC(C)=O)c3ccccc3n2)c1 | u | u | x | -0.2%[2.29 µM] | x
SMILES | TSHR agonist | HEK293 cAMP ctrl | GBA mod | Luciferase inh | PK Bst
O=C(CN1CCN(S(=O)(=O)c2cc(Cl)ccc2Cl)CC1)Nc1ccc2c(c1)OCCO2 | x | 26.9% | u | -4.1% | 4.74*
Nc1c(Br)cc2oc(-c3ccccc3)nc2c1Br | x | x | x | -13.2%[25.5 µM] | x
CN(C)c1ncnc2ccc(-c3cccc(NS(C)(=O)=O)c3)cc12 | u | u | x | -0.7%[2.29 µM] | x
CCOc1ccc2[nH]c(=O)c(CN(Cc3cccs3)Cc3nnnn3C(C)(C)CC)cc2c1 | u | 20µM* | 15.3* | -34.2% | >57
O=C(CC(Nc1ccc(F)cc1)C(=O)O)c1ccccc1 (stereo not given) | 5.4% | 12.5% | >76.9 | 7.94µM* | u
CCOC(=O)c1cc2c(ccn2C)n1CC(=O)N1CCN(c2ccccc2)CC1 | -5.6% | 3.1% | >76.9 | 0.5% | >57
CCCN[C@@H](C)C(=O)Nc1c(C)csc1C(=O)OC | -7.2%[25.6 µM] | 9.6%[25.6 µM] | x | 3.5%[25.5 µM] | x
Cc1cccc(-c2nnc(-c3ccc(N)cc3)o2)c1 | 8.9% | 4.4% | >76.9 | 12.6µM* | 8.96*
CN1C=CC(=C2C(=O)c3ccccc3C2=O)C=C1 | 0.4% | 1.8% | x | 7.94µM* | x
COc1cc2cc(C(c3nnnn3C3CCCC3)N(C)C3CCCCC3)c(=O)[nH]c2cc1OC (stereo not given) | u | u | >76.9 | -0.2% | >57
